Bioassay records from PubChem BioAssay.
KCNH2 3.1 block: qHTS for Inhibitors of KCHN2 3.1: Mutant qHTS; U2OS KCNH2 3.1, thallium flux FluxOr; hits give low values; activity change, % (tested at about 1.8 µM); actives 0.95% (n = 340,000); AID 720553, 2013;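 active means maximum activity change below -70%; inconclusive means maximum activity change from -70% to -50%; inactive means maximum activity change above -50%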;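 further: thallium influx rate constant from kinetic fluorescence after stimulation buffer; on the % scale 0 is the no-effect control and ±100 the full control effect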
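Kinetic fluorescence (2 min after stimulation buffer) measures Tl+ influx through KCNH2 3.1 expressed by viral transduction in U2OS cells; the rate constant is normalized against DMSO controls serving as positive and negative references.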
Glioma ERSR ind: qHTS for Inducers of the Endoplasmic Reticulum Stress Response (ERSR) in Human Glioma: qHTS; U87-MG GRP78 promoter luciferase reporter, 16 h; Potency, µM, inactives show top-dose activation, hits mostly activators; actives 0.02% (n = 420,000); AID 602332, 2012; active means well fitted activation curve with a large enough effect; inconclusive means small, poorly fitted or top-dose-only effect; inactive means no such curve, though single readings can be large or run the other way; further: potency means the concentration at half of the fitted maximal effect; series mostly up to about 76 µM; % of control where 0% means no effect; nearly all actives have a fitted effect of over 35% in size
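Stably transfected U87-MG human glioma cells carrying a GRP78-based luminescent sensor were seeded at 1000 cells/well, pin-dosed with compounds and incubated 16 h. Luciferase reagent was then added, and end-point luminescence was read after 10 min at room temperature.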
gsp antag: qHTS for Antagonists of gsp, the Etiologic Mutation Responsible for Fibrous Dysplasia/McCune-Albright Syndrome: qHTS. gsp-mutant cells, cAMP HTRF, 30 min. Potency, µM (doses to about 76.9 µM), inactives show at the highest dose activity change, negative = inhibition, most hits filed as inhibitors. actives 0.4% (n = 340,000). AID 624288, 2012; calls by dose curve; cell line not stated here;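 further: intracellular cAMP measured with PDE inhibitor Ro 20-1724 present during compound exposure; potency means the concentration at half of the fitted maximal effect; on the % scale 0 is the no-effect control and ±100 the full control effect; nearly all actives have a fitted effect of over 65% in size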
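Cells, 2000/well, grown 16–24 h in DMEM 10% FBS with 0.5 mg/ml G418, then compounds plus […] (300 uM addition stock), 30 min at 37C. cAMP read by HTRF (cAMP-d2 and anti-cAMP antibody-K in lysis buffer) after 30 min RT.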
hERG WT inh: qHTS for Inhibitors of KCHN2 3.1: Wildtype qHTS. activity change, % at 1.84 µM. Voltage-gated inwardly rectifying potassium channel KCNH2 (Homo sapiens), Q12809. AID 720551, 2013. actives 0.37% (n = 340,000). U2OS, BacMam KCNH2, thallium flux FluxOr; hits give low values;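 active means maximum activity change below -70%; inconclusive means maximum activity change between -70% and -50%; inactive means maximum activity change above -50%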; further: on the % scale 0 is the no-effect control and ±100 the full control effect
Target sequence (Q12809 whole entry, looked up): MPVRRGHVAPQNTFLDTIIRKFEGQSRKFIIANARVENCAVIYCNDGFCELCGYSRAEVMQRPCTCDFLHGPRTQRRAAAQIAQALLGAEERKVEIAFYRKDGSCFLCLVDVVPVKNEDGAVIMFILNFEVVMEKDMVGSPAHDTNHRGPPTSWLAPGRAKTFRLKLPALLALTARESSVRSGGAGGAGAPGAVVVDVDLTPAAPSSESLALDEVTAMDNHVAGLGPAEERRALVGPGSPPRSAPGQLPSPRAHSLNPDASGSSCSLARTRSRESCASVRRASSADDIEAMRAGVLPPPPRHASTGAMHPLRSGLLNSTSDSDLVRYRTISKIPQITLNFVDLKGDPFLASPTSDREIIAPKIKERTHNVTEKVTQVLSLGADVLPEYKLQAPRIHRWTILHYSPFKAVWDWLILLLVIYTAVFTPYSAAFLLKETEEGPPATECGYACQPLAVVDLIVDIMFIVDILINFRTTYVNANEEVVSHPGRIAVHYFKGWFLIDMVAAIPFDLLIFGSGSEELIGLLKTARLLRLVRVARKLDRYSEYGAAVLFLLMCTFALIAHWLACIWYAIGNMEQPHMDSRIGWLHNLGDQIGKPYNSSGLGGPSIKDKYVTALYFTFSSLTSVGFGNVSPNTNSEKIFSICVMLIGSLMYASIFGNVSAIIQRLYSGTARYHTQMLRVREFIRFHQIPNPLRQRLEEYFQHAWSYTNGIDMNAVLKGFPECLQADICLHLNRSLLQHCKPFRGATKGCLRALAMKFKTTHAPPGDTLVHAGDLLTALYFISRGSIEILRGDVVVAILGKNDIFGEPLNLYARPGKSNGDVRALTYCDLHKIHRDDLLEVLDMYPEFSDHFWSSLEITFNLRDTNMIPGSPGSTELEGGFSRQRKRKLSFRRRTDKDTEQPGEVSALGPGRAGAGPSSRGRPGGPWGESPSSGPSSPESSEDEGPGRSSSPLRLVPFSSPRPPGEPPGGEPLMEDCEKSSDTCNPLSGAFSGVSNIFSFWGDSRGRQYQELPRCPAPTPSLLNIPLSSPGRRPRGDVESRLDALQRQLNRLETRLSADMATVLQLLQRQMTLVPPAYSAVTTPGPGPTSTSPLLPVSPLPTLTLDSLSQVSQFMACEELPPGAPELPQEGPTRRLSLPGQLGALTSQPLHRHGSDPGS
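U2OS cells transduced with wild-type KCNH2 virus are loaded with FluxOr dye for 45 min, and thallium flux is measured in kinetic reads before and after stimulation buffer. Rate constants are normalized to DMSO controls.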
pAkt inh: HTS Assay for Inhibitors of Akt Phophorylation: Primary Screen; activity change, % for hits at 50 µM; Neuro2A IGF-stimulated pAkt S473 HTRF, 20 min; hits give low values; actives 0.32% (n = 360,000); AID 651550, 2012; in the data active means activity change below about -80%; inconclusive means mostly about -51% to -80%; further: on the % scale 0 is the no-effect control and ±100 the full control effect
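Single-point screen (50 µM final compound) in Neuro2A cells stimulated 20 min with 6 nM IGF at 37 deg C. After lysis, Ser473-phosphorylated Akt read by HTRF (ex 330 nm, em 615/665 nm) as the 665/615 ratio.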
gsp agonist: qHTS for Agonist of gsp, the Etiologic Mutation Responsible for Fibrous Dysplasia/McCune-Albright Syndrome: qHTS | gsp mutant cells, cAMP HTRF, 30 min | Potency, µM (highest dose often 76.9 µM), for the others: at the top dose activation (cAMP increase), actives largely listed as activators | actives 0.13% (n = 340,000); active means well fitted activation curve with a large enough effect; inconclusive means small, poorly fitted or top-dose-only effect, or another doubt; inactive means no such curve, though single readings can be large or run the other way; cell line not stated here;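 further: phosphodiesterase inhibitor Ro 20-1724 added with compounds to block cAMP breakdown; potency means the concentration at half of the fitted maximal effect; nearly all actives have a fitted effect of over 60% in size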
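Cells in DMEM/10% FBS with G418 were pretreated with compounds in DMSO plus […] (300 uM stock) for 30 min at 37C. cAMP was measured by HTRF (cAMP-d2 plus anti-cAMP antibody-K) after 30 min at room temperature.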
Numbers without * were called inactive; i = inactive; u = inconclusive; x = not tested or not shown; [ ] = another dose, or the depositor's remark. Compounds with a hit are over-represented: about 1.6% of the library has one in this group of screens.

SMILES	KCNH2 3.1 block	Glioma ERSR ind	gsp antag	hERG WT inh	pAkt inh	gsp agonist
O=C(COc1ccccc1C(=O)Nc1cccnc1)Nc1ccc(Br)cc1	x	-0.8%	x	x	x	x
COc1cccc(C2/C(=C(/O)c3ccc4c(c3)OCO4)C(=O)C(=O)N2CCN2CCOCC2)c1 (stereo not given)	-12.4	4.7%	-0.5%	4.6	i	11.2µM*
N#Cc1c(N2CCSCC2)nsc1-c1ccccc1Cl	-14.6	5.1%	-7.8%	12.4	i	15.8µM*
COc1ccc(N2C(=O)CN=C2Nc2nc(C)cc(C)n2)cc1OC	-148.5*	-4.7%	2.8%	-2.2	i	-7.4%
C/C(=N\NC(=O)c1ccc(F)cc1)c1cccc(NC(=O)c2ccco2)c1	-1.6	9.6%	-1.9%	-11.3	-95.5%*	-18.6%
O=C(Oc1ccc(N(Cc2cccs2)C2=NS(=O)(=O)c3ccccc32)cc1)c1ccccc1	-29.9	-3.6%	1.9%	16.4	i	7.3%
N#Cc1c(-c2ccccc2Cl)cc(-c2ccccc2)nc1Br	-2.7	-4.7%	-3.5%	0.4	i	27.9%
O=C(NCC1Cc2cccc(-c3cnccn3)c2O1)c1ccc(F)c(Cl)c1 (stereo not given)	x	-3.4%	x	x	x	x
COc1ccc(C(CCNC(C)c2ccccc2)c2ccc(F)cc2)cc1 (stereo not given)	-2.4	-10.2%	2.6%	-75.7*	i	0.1%
CCOC(=O)C1=C(CC)Nc2ccccc2N=C1NC(=O)Nc1ccc(Cl)c(Cl)c1	10.6	-4.4%	31.6µM*	-0.7	i	-7.0%
CCc1nc2cc(C(=O)N(C)CC3COCCO3)cc(NC(=O)c3ccccc3OC)c2n1C (stereo not given)	x	-1.9%	x	x	x	x
O=C(Nc1ccnn1C1CCN(Cc2ccccc2)CC1)c1ccccc1Cl	-89.6*	0.9%	-1.0%	-26.4	i	-26.8%
CC(=O)O[C@H]1C[C@@H]2CC[C@@H]3[C@H](CC[C@]4(C)[C@H](OC(C)=O)[C@@H](N5CC[N+](C)(C)CC5)C[C@@H]34)[C@@]2(C)C[C@@H]1N1CC[N+](C)(C)CC1	x	-3.8%	x	x	x	x
CCNc1ccc(/C=C/c2ccnc3ccccc23)cc1	x	0.0%	x	x	x	x
Cc1ccc(NC(=O)Nc2nnc(-c3ccncc3)s2)cc1C	9.5	-0.9%	44.7µM*	0.5	i	-0.9%
O=C(c1ccco1)N1CCN(c2ccc([N+](=O)[O-])cc2Cl)CC1	-5.6	5.9%	-7.0%	24.2	i	0.6%
C/C=C/c1ccc(OCC(O)CNCCc2ccc(OC)cc2)c(OC)c1 (stereo not given)	-71.0*	-4.8%	-10.7%	2.8	i	u
Cc1ccc(NC(=O)c2nc[nH]c2C(=O)N[C@@H](C)C(=O)OC(C)(C)C)cc1	-1.6	-2.5%	-17.3%	-7.2	i	x
Cc1cc(C)c(C#N)c(SCC(=O)Nc2cccc(S(=O)(=O)N3CCCC3)c2)n1	-2.3	-4.4%	17.6%	9.9	i	28.2µM*
CC(=O)c1csc(-c2cccc(-c3nc4ccc(Cl)cn4c3NC3CCCCC3)c2)c1	8.3	0.3%	-9.0%	10.2	i	-2.6%
O=C(C1=C[C@@H](c2ccc(C(F)(F)F)cc2)C[C@@H](OCCCCO)O1)N1CCN(Cc2ccccc2)CC1	-123.2*	-2.2%	-5.6%	1.1	i	x
N#Cc1c(-c2cccc(F)c2)cc(-c2ccccc2)nc1Br	-11.5	-6.7%	28.7%	-7.4	-93.5%*	u
CC(C)(C)n1ncc2c(=O)n(Cc3ccc(Cl)cc3F)cnc21	x	-2.1%	x	x	x	x
c1ccc2c(C3=NNC(=NC4CCCCC4)SC3)c[nH]c2c1	-86.5*	-1.3%	-1.8%	3.7	i	-6.8%
O=C(c1ccc(N2CCC(NCCCn3ncc4ccccc43)CC2)cc1)N1CCc2ccccc2C1	x	-2.4%	x	x	x	x
SMILES	KCNH2 3.1 block	Glioma ERSR ind	gsp antag	hERG WT inh	pAkt inh	gsp agonist
O=C(Cn1cc2ccccc2n1)N1CCOc2ccc(C(O)C3CCCCC3)cc2C1 (stereo not given)	x	1.3%	x	x	x	x
COc1cc(C(=O)NCCSc2c(C)[nH]c3ccccc23)cc(OC)c1OC	x	-1.2%	x	x	x	x
COc1ccc(S(=O)(=O)N2CCCCC2)cc1NC(=O)CSc1ncnc2ccccc12	-13.3	-2.3%	26.8%	-25.8	i	20µM*
Nc1nnc(SCC(=O)Nc2cc(S(=O)(=O)N3CCOCC3)ccc2N2CCCC2)s1	-6.9	-7.2%	9.1%	-10.8	i	20.1%
COc1ccc(C(CCNCc2ccccc2)c2ccc(F)cc2)cc1 (stereo not given)	-75.4*	u	-2.7%	-15.5	i	-3.9%
COC(=O)C1CCN(c2nc(CN(C)C3CCOC3)nc3cc(OC)c(OC)cc23)CC1 (stereo not given)	x	-5.8%	x	x	x	x
Cc1ccc(S(=O)(=O)N2CCN(Cc3nc4sc5c(c4c(=O)[nH]3)CCCC5)CC2)cc1	-13.6	-5.6%	-5.7%	5.4	i	17.9%[15.4 µM]
Cc1ccc(C(=O)Nc2cnn(-c3ccc(C(=O)N(C)Cc4n[nH]c5c4CCCC5)cc3)c2)c(C)c1	x	-5.3%	x	x	x	x
COc1ccccc1-c1ccnc(-n2ncc(C(=O)N[C@H]3CCCCNC3=O)c2C2CC2)n1	x	-3.9%	x	x	x	x
COc1cc(Nc2c(C#N)cnc3cc(OCCCN4CCN(C)CC4)c(OC)cc23)c(Cl)cc1Cl	x	-6.5%	x	x	x	x
Cc1cc(NC(=O)CSc2nc3c(c(-c4cccnc4)c2C#N)CCC3)no1	-6.5	-3.1%	2.6%	5.5	-102.2%*	u
Cc1ccc(C(=O)Nc2ccccc2C(=O)O)cc1S(=O)(=O)NC1CCCCC1	-71.3*	5.5%	-17.4%	7.3	i	4.6%
CCOc1ccc(C(=O)Nc2ccc(-c3nc4ccccc4[nH]3)cc2)cc1[N+](=O)[O-]	-70.6*	-2.4%	8.4%	-18.6	i	23.7%
CN(Cc1cccc2ncccc12)C(=O)c1cnn(-c2ncc3c(n2)-c2ccccc2CC3)c1C1CC1	x	-7.1%	x	x	x	x
Cc1ccccc1C(=O)c1cccn1CC(=O)N1CCCCCC1	-99.8*	-4.0%	-0.3%	4.9	i	-30.4%
O=C(c1ccc(Cn2cc(Cl)cn2)o1)N1CCN(Cc2ccc3c(c2)OCO3)CC1	-4.3	-2.1%	1.1%	-2.2	-110.6%*	19.0%
CCc1ccccc1N(CC)C(=O)CCc1nc(-c2ccc(C)cc2)no1	1.9	-2.0%	u	11.4	-116.3%*	u
N#CCCN(CCC#N)C(=O)c1ccc2c(c1)OCO2	0.8	-0.4%	15.8%	-1.0	-106.0%*	0.8%
